Data: the supplement of paper PMC9694430
“And” between values parts separate entries of the source, which are not always exact repeats. Identical values can stand only once.

Legend:
Experiment in all cases: thermal shift delta Tm vs DMSO control; higher = stronger stabilization (binding)
Conditions in all cases: 12.5 µM; protein concentration 2 µM
[1] = test system: LOC_OS01G57100-cb003
Method in brief: (§1)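 Purified, E. coli-expressed rice kinase domain constructs were tested by differential scanning fluorimetry in 96-well plates: 19.5 μl of 2 μM kinase in 100 mM potassium phosphate pH 7.5, 150 mM NaCl, 10% glycerol, 5 × SYPRO Orange, plus compound in DMSO. Fluorescence was read from 25°C to 95°C at 0.05°C/s. Melting temperatures came from Boltzmann fits, and the shift is the triplicate mean relative to protein with DMSO alone.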

[2] = test system: LOC_OS01G60330-cb001
Method in brief: as §1

[3] = test system: LOC_OS01G60700-cb002
Method in brief: as §1

[4] = test system: LOC_OS01G63280-cb003
Method in brief: as §1

[5] = test system: LOC_OS01G67340-cb003
Method in brief: as §1

[6] = test system: LOC_OS01G70970-cb002
Method in brief: as §1

[7] = test system: LOC_OS02G07810-cb001
Method in brief: as §1

[8] = test system: LOC_OS02G08530-cb003
Method in brief: as §1

[9] = test system: LOC_OS02G14120-cb001
Method in brief: as §1

[10] = test system: LOC_OS02G17970-cb001
Method in brief: as §1

Compound	thermal shift delta Tm [1]	thermal shift delta Tm [2]	thermal shift delta Tm [3]	thermal shift delta Tm [4]	thermal shift delta Tm [5]	thermal shift delta Tm [6]	thermal shift delta Tm [7]	thermal shift delta Tm [8]	thermal shift delta Tm [9]	thermal shift delta Tm [10]
O=C1NC(=O)/C(=C/c2cccc(C(F)(F)F)c2)S1	0.63 °C	0.3 °C	0.3 °C	0.28 °C	0.15 °C	0.3 °C	0.46 °C	0.44 °C	-0.36 °C	0.43 °C
CCCCCCCCCCCCCCCCCCOP(=O)([O-])OC1CC[N+](C)(C)CC1 [Perifosine (KRX-0401)]	-2.51 °C	-0.68 °C	-0.73 °C	-3.09 °C	-1.14 °C	-3.45 °C	-0.99 °C	-1.07 °C	-2.06 °C	-0.45 °C
CN1CCN(c2ccc3nc(-c4c(N)c5c(F)cccc5[nH]c4=O)[nH]c3c2)CC1 [Dovitinib (TKI-258, CHIR-258)]	-0.17 °C	10.3 °C	1.43 °C	0.59 °C	2.72 °C	3.99 °C	0.53 °C	2.72 °C	4.01 °C	-0.27 °C
Cc1cn(-c2cc(NC(=O)c3ccc(C)c(Nc4nccc(-c5cnccn5)n4)c3)cc(C(F)(F)F)c2)cn1 [Radotinib]	1.49 °C	1.07 °C	1.39 °C	0.63 °C	0.48 °C	0.3 °C	1.04 °C	0.67 °C	1.36 °C	1.82 °C
CSc1cccc(Nc2ncc3cc(-c4c(Cl)cccc4Cl)c(=O)n(C)c3n2)c1	1.54 °C	0.88 °C	0.94 °C	0.6 °C	0.72 °C	0.3 °C	0.11 °C	0.12 °C	0.99 °C	-0.06 °C
Nc1ncnc2c1c(-c1cnc3[nH]ccc3c1)nn2C1CCCC1	1.79 °C	1.57 °C	1.17 °C	4.61 °C	1.58 °C	0.76 °C	1.3 °C	2.67 °C	2.04 °C	0.76 °C
CCn1c2ccccc2c2cc(Nc3ccnc(NCCCN4CCOCC4)n3)ccc21	0.92 °C	1.04 °C	0.87 °C	0.29 °C	0.51 °C	0.28 °C	0.54 °C	1.04 °C	-0.17 °C	0.22 °C
COCCOc1ccc2c(c1)ncn2-c1ccc2cccc(N3CCC(N)CC3)c2n1	1.13 °C	0.82 °C	0.15 °C	1.35 °C	2.25 °C	8.53 °C	0.59 °C	3.85 °C	11 °C	0.26 °C
COc1cc(F)c(F)c(Nc2ccc(I)cc2F)c1NS(=O)(=O)C1(C[C@H](O)CO)CC1 [Refametinib (RDEA119, Bay 86-9766)]	0.45 °C	1.69 °C	0.96 °C	0.75 °C	-0.44 °C	0.49 °C	0.84 °C	0.79 °C	1.54 °C	1.26 °C
CN(C)C/C=C/C(=O)Nc1cc2c(Nc3ccc(F)c(Cl)c3)ncnc2cc1O[C@H]1CCOC1 [Afatinib (BIBW2992) Dimaleate]	0.18 °C	1.16 °C	1.57 °C	1 °C	0.71 °C	-0.12 °C	0.8 °C	1.12 °C	2.75 °C	1.68 °C
Cc1c(C(=O)N2CCOc3ccc(-c4ccc(N)nc4)cc3C2)ccc(S(C)(=O)=O)c1F	-0.07 °C	0.34 °C	0.98 °C	0.62 °C	0.21 °C	0.48 °C	-0.03 °C	0.91 °C	0.74 °C	0.12 °C
CNC(=O)c1cc(COc2nnc(Nc3ccc(Cl)cc3)c3ccoc23)ccn1 [Telatinib]	1.9 °C	0.6 °C	0.35 °C	0.76 °C	0.82 °C	0.19 °C	0.85 °C	0.69 °C	-0.19 °C	1.35 °C
COc1cc2ncnc(Nc3ccc(F)c(Cl)c3)c2cc1NC(=O)/C=C/CN1CCCCC1	2.23 °C	2.36 °C	1.39 °C	0.37 °C	1.76 °C	0.52 °C	1.55 °C	1.7 °C	0.41 °C	1.92 °C
Cc1ccc(C(=O)Nc2ccc(CN3CCN(C)CC3)c(C(F)(F)F)c2)cc1C#Cc1cnc2[nH]ncc2c1 [GZD824 Dimesylate]	1.83 °C	4.46 °C	1.12 °C	16.6 °C	2.51 °C	5.22 °C	0.8 °C	3.54 °C	4.33 °C	0.61 °C
O=C1Nc2ccc(CN3C(=O)CSC3=O)cc2/C1=C/c1cc(CN2CCOCC2)c[nH]1	0.8 °C	0.38 °C	0.05 °C	0.05 °C	0.83 °C	0.36 °C	-0.68 °C	2.55 °C	9.24 °C	-0.08 °C
COc1cc2c(c(OC)c1OC)-c1c(cc3c(c1OC)OCO3)CC(C)C(C)C2 (stereo not given) [Schisandrin B (Sch B)]	0.61 °C	0.33 °C	0.75 °C	0.34 °C	-0.14 °C	0.46 °C	0.64 °C	0.6 °C	0.07 °C	0.95 °C
C=CC(=O)Nc1ccc(CN2C(=O)N(c3cc(OC)cc(OC)c3)Cc3cnc(Nc4ccc(N5CCN(C)CC5)cc4)nc32)cc1	3.1 °C	0.63 °C	2.43 °C	0.9 °C	0.61 °C	1.17 °C	1.48 °C	1.77 °C	2.28 °C	1.39 °C
COc1ccc(S(=O)(=O)N(CCO)c2ccccc2CN(C)C/C=C/c2ccc(Cl)cc2)cc1 [KN-93 Phosphate]	2.05 °C	2.19 °C	0.56 °C	0.11 °C	0.92 °C	0.38 °C	0.44 °C	0.66 °C	0.97 °C	0.03 °C
Nc1ccc(-c2ccc3ncc4ccc(=O)n(-c5cccc(C(F)(F)F)c5)c4c3c2)cn1 [Torin 2]	0.64 °C	1.09 °C	1.01 °C	0.11 °C	0.33 °C	0.87 °C	0.19 °C	1.53 °C	1.62 °C	1.12 °C
CC(C)CCN1c2nc(Nc3cc(F)c(O)c(F)c3)ncc2N(C)C(=O)C1C (stereo not given)	1.71 °C	6.27 °C	2.07 °C	7.85 °C	8.73 °C	4.67 °C	1.13 °C	2.78 °C	3.11 °C	1.38 °C

Compound	thermal shift delta Tm [1]	thermal shift delta Tm [2]	thermal shift delta Tm [3]	thermal shift delta Tm [4]	thermal shift delta Tm [5]	thermal shift delta Tm [6]	thermal shift delta Tm [7]	thermal shift delta Tm [8]	thermal shift delta Tm [9]	thermal shift delta Tm [10]
Cc1ccc(NC(=O)c2ccc(CN3CCN(C)CC3)cc2)cc1Nc1nccc(-c2cccnc2)n1 [Imatinib (STI571)]	1.6 °C	0.71 °C	0.95 °C	0.65 °C	0.52 °C	0.38 °C	0.18 °C	1.39 °C	1.22 °C	0.21 °C
Cc1cc(Nc2ncnc3ccc(NC4=NC(C)(C)CO4)cc23)ccc1Oc1ccn2ncnc2c1 [Irbinitinib (ARRY-380, ONT-380)]	1.92 °C	0.15 °C	-0.86 °C	-1.49 °C	-1.04 °C	-0.85 °C	-0.86 °C	0.22 °C	0.7 °C	0.09 °C
N#C/C(=C(/N)Sc1ccc(N)cc1)c1ccccc1C(F)(F)F	0.82 °C	0.59 °C	0.64 °C	-0.09 °C	-0.57 °C	0.23 °C	0.12 °C	0.32 °C	-0.1 °C	0.43 °C
CCN(CC)CCCC(C)Nc1nc(C)cc(Nc2ccc3nc(C)cc(N)c3c2)n1 (stereo not given)	1.43 °C	0.65 °C	0.91 °C	0.28 °C	0.08 °C	0.16 °C	-0.06 °C	0.57 °C	0.93 °C	0.8 °C
COc1cc2ncnc(Nc3ccc(Cl)cc3F)c2cc1OC	1.2 °C	0.41 °C	1.4 °C	0.51 °C	0.32 °C	0.2 °C	1.32 °C	1.3 °C	4.69 °C	1.1 °C
CCN1CCN(Cc2ccc(Nc3ncc(F)c(-c4cc(F)c5nc(C)n(C(C)C)c5c4)n3)nc2)CC1	-0.28 °C	0.1 °C	0.59 °C	0.27 °C	0.39 °C	-0.01 °C	0.46 °C	2.49 °C	5.93 °C	0.23 °C
CCCCOc1c(C(=O)c2c(F)cc(C)cc2F)c[nH]c2nncc1-2	0.94 °C	0.86 °C	-0.01 °C	0.42 °C	1.31 °C	0.23 °C	0.81 °C	0.56 °C	1.75 °C	0.7 °C
CCCCCCCCCCCCCCCCOP(=O)([O-])OCC[N+](C)(C)C [Miltefosine]	-11.3 °C	-3.63 °C	-6.31 °C	-4.06 °C	-4.33 °C	-8.33 °C	-3.73 °C	-3.69 °C	-6.59 °C	-5.83 °C
Cc1cnc(-c2cnc(NCCNc3ccc(C#N)cn3)nc2-c2ccc(Cl)cc2Cl)[nH]1	0.99 °C and 1.83 °C	0.47 °C and 0.68 °C	0.39 °C and 1.43 °C	1.2 °C and 1.03 °C	0.03 °C and 0.47 °C	1.08 °C and 1.19 °C	1.11 °C and 0.87 °C	0.72 °C and 0.68 °C	0.07 °C and 0.44 °C	0.65 °C and 2.15 °C
CN(C)CCOc1ccc(-c2nc(-c3ccncc3)c(-c3ccc4c(c3)CC/C4=N\O)[nH]2)cc1	1.76 °C	0.92 °C	0.49 °C	0.02 °C	-0.45 °C	0.15 °C	1.2 °C	0.96 °C	-0.05 °C	-0.1 °C
COc1ccc(-c2nc(N3CCOCC3)c3sc(CN(C)c4ncc(C(=O)NO)cn4)cc3n2)cn1	2.79 °C	1.04 °C	0.58 °C	0.34 °C	0.21 °C	0.21 °C	1.31 °C	0.97 °C	0.54 °C	0.14 °C
O=C(NCc1ccccc1)c1csc(Nc2ccncn2)n1 [Thiazovivin]	1.74 °C	1.17 °C	0.63 °C	0.81 °C	0.47 °C	0.09 °C	1.58 °C	0.69 °C	0.71 °C	1.26 °C
COc1ccc(-c2ccc3c(N4CCOCC4)nc(N4C[C@@H](C)O[C@@H](C)C4)nc3n2)cc1CO	0.55 °C	0.67 °C	0.28 °C	-0.12 °C	-0.53 °C	-0.02 °C	0.61 °C	0.4 °C	-0.18 °C	0.46 °C
CN(C)C[C@@H]1CCn2cc(c3ccccc32)C2=C(C(=O)NC2=O)c2cn(c3ccccc23)CCO1	2.1 °C	0.51 °C	2.42 °C	0.43 °C	0.03 °C	0.53 °C	0.54 °C	1.19 °C	2.29 °C	1.69 °C
Nc1cc(C(F)(F)F)c(-c2cc(N3CCOCC3)nc(N3CCOCC3)n2)cn1 [Buparlisib (BKM120, NVP-BKM120)]	2.16 °C	0.57 °C	1.2 °C	0.16 °C	0.47 °C	0.27 °C	1.48 °C	0.84 °C	0.46 °C	0.37 °C
COc1cc(N2CCC(N3CCN(C)CC3)CC2)ccc1Nc1ncnc(Nc2ccccc2S(=O)(=O)C(C)C)n1	1.39 °C	0.48 °C	0.92 °C	0.72 °C	0.5 °C	0.84 °C	0.26 °C	1.76 °C	3.1 °C	0.11 °C
O=C1CCc2c(Oc3ccc4c(c3)[C@@H]3[C@H](O4)[C@H]3c3nc4cc(C(F)(F)F)ccc4[nH]3)ccnc2N1 [Lifirafenib (BGB-283)]	2.04 °C	3.33 °C	1.67 °C	8.07 °C	1.66 °C	0.46 °C	1.17 °C	1.38 °C	2.67 °C	2.49 °C
CC(C)c1cnn2c(NCc3ccccc3)cc(NCCCCCCN)nc12	0.82 °C	0.42 °C	0.03 °C	0.24 °C	-0.22 °C	0.19 °C	0.44 °C	0.66 °C	-0.59 °C	0.24 °C
COc1c(C)c(C(=O)c2ccc(N)c(C(=O)O)c2)n2ccccc12	1.57 °C	0.95 °C	1.12 °C	-0.1 °C	-0.08 °C	0.36 °C	0.92 °C	0.95 °C	-0.55 °C	1.28 °C
